By AC50 is commonly meant the concentration giving half of the maximal activity seen.

In test [1] the target is human Thyroid Receptor alpha (THRa1), THRA (gene 7067) (UniProt P10827). The test can be described thus: ATG_THRa1_TRANS: Attagene TRANS-FACTORIAL HepG2 Assay for human Thyroid Receptor alpha (THRa1) (AID 2283014; active = hit-call score of the fitted dose curve at least 0.9, where 1 is the maximum). In a few lines: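 HepG2 cells transiently transfected with chimeric NR-Gal4 and GAL4-UAS reporter units, dosed 24 h. Reporter mRNA quantified by RT-PCR, fluorescent labeling, HpaI digestion and capillary electrophoresis; gain-of-signal fit versus DMSO.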
Sequence of human Thyroid Receptor alpha (THRa1), THRA (gene 7067) (P10827 whole entry, looked up, the tested form may be a part): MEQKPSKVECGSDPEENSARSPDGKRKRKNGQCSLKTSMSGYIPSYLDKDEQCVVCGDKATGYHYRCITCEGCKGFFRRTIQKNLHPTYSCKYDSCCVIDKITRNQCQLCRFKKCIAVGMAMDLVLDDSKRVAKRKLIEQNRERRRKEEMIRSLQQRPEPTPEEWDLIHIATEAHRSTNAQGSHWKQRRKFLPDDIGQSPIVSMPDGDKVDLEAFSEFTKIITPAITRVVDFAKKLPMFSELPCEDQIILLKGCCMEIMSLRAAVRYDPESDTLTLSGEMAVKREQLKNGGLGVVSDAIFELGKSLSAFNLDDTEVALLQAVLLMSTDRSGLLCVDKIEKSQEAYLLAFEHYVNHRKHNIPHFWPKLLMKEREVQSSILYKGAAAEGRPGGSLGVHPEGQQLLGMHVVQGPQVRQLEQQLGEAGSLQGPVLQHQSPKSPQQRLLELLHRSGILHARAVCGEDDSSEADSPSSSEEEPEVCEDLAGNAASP

Read-out in test [2]: E-selectin (Homo sapiens) (UniProt P16581)
The test can be described thus: BSK_3C_Eselectin: BioMAP Diversity Plus: 3C Assay for Eselectin Biomarker Activity (AID 2283015).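 As to outcome: cell surface E-selectin protein quantified by ELISA 24 h after dosing.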 As to conditions: primary human endothelial cells (HUVEC); actives raise or lower the signal. The gist of the method:
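Primary human umbilical vein endothelial cells (3C system), read 24 h after compound addition; E-selectin measured by ELISA. Bidirectional curve fitting against DMSO baseline; cytotoxicity by parallel SRB total-protein staining.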

Read-out in test [3]: Interleukin-1 alpha (IL1a), IL1A (gene 3552)
The experiment in a line: BSK_BE3C_IL1a: BioMAP Diversity Plus: BE3C Assay for Interleukin-1 alpha (IL1a) Biomarker Activity (AID 2283016). As to conditions: primary human bronchial epithelial cells; actives raise or lower the signal. The gist of the method: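 ELISA read-out of IL-1a from human lung bronchial epithelial primary cells, 24 h post-dose. Gain or loss of signal fitted relative to DMSO negative control.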

Read-out in test [4]: Monocyte Chemoattractant Protein-1 (MCP1), CCL2 (gene 6347)
The experiment in a line: BSK_3C_MCP1: BioMAP Diversity Plus: 3C Assay for Monocyte Chemoattractant Protein-1 (MCP1) Biomarker Activity (AID 2283017). As to conditions: primary human endothelial cells (HUVEC); actives raise or lower the signal. In a few lines: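 Human umbilical vein endothelial cells (3C system) exposed to chemicals for 24 h; MCP-1 quantified by ELISA against the DMSO baseline with bidirectional fitting, and parallel SRB staining used to assess cytotoxicity.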

Read-out in test [5]: Monocyte Chemoattractant Protein-1 (MCP1), CCL2 (gene 6347)
The test can be described thus: BSK_4H_MCP1: BioMAP Diversity Plus: 4H Assay for Monocyte Chemoattractant Protein-1 (MCP1) Biomarker Activity (AID 2283018). As to conditions: primary human endothelial cells (HUVEC); actives raise or lower the signal. The gist of the method: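 HUVEC primary cells, 24 h post-dose, MCP-1 by ELISA. Gain or loss of signal fitted bidirectionally vs DMSO baseline. Cytotoxicity: SRB stain (0.1% after 10% TCA fixation), read 560 nm, parallel cultures.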

Read-out in test [6]: Human Leukocyte Antigen - DR isotype (HLADR), HLA-DRA (gene 3122)
The experiment in a line: BSK_3C_HLADR: BioMAP Diversity Plus: 3C Assay for Human Leukocyte Antigen - DR isotype (HLADR) Biomarker Activity (AID 2283019).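 As to outcome: ELISA of cell-surface HLA-DR on HUVEC 24 h after dosing.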 As to conditions: primary human endothelial cells (HUVEC); actives raise or lower the signal. The gist of the method:
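HUVEC monoculture, HLA-DR measured by ELISA 24 h after chemical dosing. Fitted bidirectionally against DMSO baseline; parallel SRB staining assessed cytotoxicity, with 3C proliferation read by SRB at 48 h.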

Read-out in test [7]: Interleukin-8 (IL8), CXCL8 (gene 3576)
The test can be described thus: BSK_3C_IL8: BioMAP Diversity Plus: 3C Assay for Interleukin-8 (IL8) Biomarker Activity (AID 2283020). As to conditions: primary human endothelial cells (HUVEC); actives raise or lower the signal. In a few lines: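 HUVEC, 3C stimulation; 24 h compound exposure; IL-8 read by ELISA; gain or loss of signal fitted relative to DMSO control.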

Read-out in test [8]: Monokine induced gamma interferon (MIG), CXCL9 (gene 4283)
The experiment in a line: BSK_3C_MIG: BioMAP Diversity Plus: 3C Assay for Monokine induced gamma interferon (MIG) Biomarker Activity (AID 2283021).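 As to AC50: MIG protein level measured by immunoassay in the treated endothelial cultures.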 As to conditions: primary human endothelial cells (HUVEC); actives raise or lower the signal. The gist of the method: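 HUVEC, 3C system; 24 h chemical exposure; MIG by ELISA; bidirectional fit vs DMSO baseline.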

Test [9] in a line: BSK_3C_SRB: Viability Assessment in the BioMAP Diversity Plus: 3C Assay (AID 2283023).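 Also: fitted both ways against DMSO so a hit may be signal rise or drop.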 As to conditions: primary human endothelial cells (HUVEC). The gist of the method:
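Human umbilical vein endothelial cells in the 3C system, treated 24 h. Total protein measured by 0.1% sulforhodamine B staining after 10% TCA fixation, read at 560 nm; bidirectional fit versus DMSO.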

Read-out in test [10]: Matrix Metallopeptidase 1 (MMP1), MMP1 (gene 4312)
The test can be described thus: BSK_BE3C_MMP1: BioMAP Diversity Plus: BE3C Assay for Matrix Metallopeptidase 1 (MMP1) Biomarker Activity (AID 2283024). As to conditions: primary human bronchial epithelial cells; actives raise or lower the signal. The gist of the method:
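ELISA read-out of MMP1 in human lung bronchial epithelial primary cultures, 24 h post-dose; bidirectional curve fit vs DMSO baseline, gain or loss of signal scored.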

Read-out in test [11]: Pselectin, SELP (gene 6403)
The experiment in a line: BSK_4H_Pselectin: BioMAP Diversity Plus: 4H Assay for Pselectin Biomarker Activity (AID 2283026). As to conditions: primary human endothelial cells (HUVEC); actives raise or lower the signal. The gist of the method: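 HUVEC, 24 h chemical exposure; P-selectin read by ELISA. Bidirectional curve fit vs DMSO baseline; gain or loss of signal scored.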

Test [12] can be described thus: BSK_4H_SRB: Viability Assessment in the BioMAP Diversity Plus: 4H Assay (AID 2283027).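 Also: cells exposed to compound for 24 h before staining.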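 As to AC50: curves fitted both ways versus DMSO so AC50 may be loss or gain.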 As to conditions: primary human endothelial cells (HUVEC). In a few lines: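 HUVEC, 24 h post-dose; 10% TCA fix, 0.1% SRB stain, A560 nm. Total protein = overt cytotoxicity, parallel to biomarker read. Bidirectional fit vs DMSO baseline.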
The nature of test [13]: BSK_BE3C_SRB: Viability Assessment in the BioMAP Diversity Plus: BE3C Assay (AID 2283028).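 As to AC50: fitted both ways so AC50 may mark signal gain or loss versus DMSO.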 As to conditions: primary human bronchial epithelial cells. In a few lines:
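Human bronchial epithelial primary cells in confluent culture, 24 h after chemical dosing; total protein by 0.1% SRB staining after 10% TCA fixation, read at 560 nm. Bidirectional fitting versus DMSO baseline.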

Read-out in test [14]: Thrombomodulin, THBD (gene 7056)
The experiment in a line: BSK_3C_Thrombomodulin: BioMAP Diversity Plus: 3C Assay for Thrombomodulin Biomarker Activity (AID 2283029). As to conditions: primary human endothelial cells (HUVEC); actives raise or lower the signal. The gist of the method:
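HUVEC, 3C conditions; compound 24 h; thrombomodulin by ELISA; bidirectional curve fit vs DMSO baseline; parallel SRB total-protein staining for cytotoxicity.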

Read-out in test [15]: Urokinase-type plasminogen activator receptor (uPAR), PLAUR (gene 5329)
The experiment in a line: BSK_4H_uPAR: BioMAP Diversity Plus: 4H Assay for Urokinase-type plasminogen activator receptor (uPAR) Biomarker Activity (AID 2283030). As to conditions: primary human endothelial cells (HUVEC); actives raise or lower the signal. The gist of the method:
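Human umbilical vein endothelial cells in the 4H system, 24 h after chemical dosing. Cell-surface uPAR measured by ELISA, fitted in both directions versus DMSO; cytotoxicity checked by SRB total protein in parallel cultures.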

Read-out in test [16]: Vascular endothelial growth factor receptor 2 (Homo sapiens) (UniProt P35968)
The experiment in a line: BSK_4H_VEGFRII: BioMAP Diversity Plus: 4H Assay for Vascular endothelial growth factor receptor 2 (VEGFR2) Biomarker Activity (AID 2283031).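 As to AC50: cell-surface VEGFR2 protein level quantified by ELISA.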 As to conditions: primary human endothelial cells (HUVEC); actives raise or lower the signal. In a few lines: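 Primary human umbilical vein endothelial cells (4H system), 24 h exposure; cell-surface VEGFR2 measured by ELISA. Bidirectional fitting versus DMSO; cytotoxicity checked in parallel by SRB total-protein staining.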

Read-out in test [17]: Human Leukocyte Antigen - DR isotype (HLADR), HLA-DRA (gene 3122)
The test can be described thus: BSK_BE3C_HLADR: BioMAP Diversity Plus: BE3C Assay for Human Leukocyte Antigen - DR isotype (HLADR) Biomarker Activity (AID 2283032). As to conditions: primary human bronchial epithelial cells; actives raise or lower the signal. In a few lines:
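Primary human bronchial epithelial cells (BE3C); 24 h chemical exposure; HLA-DR by ELISA; bidirectional curve fit vs DMSO baseline.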

Test [18] can be described thus: BSK_3C_Vis: BioMAP Diversity Plus: 3C Assay for Morphology Visualization (AID 2283025).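 Also: fitted both ways so gain or loss versus DMSO counts.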 As to conditions: primary human endothelial cells (HUVEC). The gist of the method: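 HUVEC, 3C system; light microscopy of morphology at 24 h post-dose. Bidirectional fit vs DMSO baseline. Secondary readout, background-control function.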
Test [19] addresses human Vitamin D Receptor (VDR), VDR (gene 7421) (UniProt P11473). The test can be described thus: ATG_VDR_TRANS: Attagene TRANS-FACTORIAL HepG2 Assay for human Vitamin D Receptor (VDR) (AID 2283022; active = hit-call score of the fitted dose curve at least 0.9, where 1 is the maximum). The gist of the method: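 HepG2 cells were transiently transfected with GAL4-UAS reporter units and a chimeric VDR-Gal4 construct, then dosed for 24 hours. Reporter mRNA was quantified by RT-PCR, fluorescent labeling, HpaI digestion and capillary electrophoresis; gain of signal analysed vs DMSO.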

Records with an inconclusive call do not appear. Activity calls are given as the source filed them. The calls were made as follows, unless noted: active = hit-call score of the fitted dose curve at least 0.9, where 1 is the maximum; inactive = score below 0.9.

Sequence of E-selectin (Homo sapiens) (P16581 whole entry, looked up): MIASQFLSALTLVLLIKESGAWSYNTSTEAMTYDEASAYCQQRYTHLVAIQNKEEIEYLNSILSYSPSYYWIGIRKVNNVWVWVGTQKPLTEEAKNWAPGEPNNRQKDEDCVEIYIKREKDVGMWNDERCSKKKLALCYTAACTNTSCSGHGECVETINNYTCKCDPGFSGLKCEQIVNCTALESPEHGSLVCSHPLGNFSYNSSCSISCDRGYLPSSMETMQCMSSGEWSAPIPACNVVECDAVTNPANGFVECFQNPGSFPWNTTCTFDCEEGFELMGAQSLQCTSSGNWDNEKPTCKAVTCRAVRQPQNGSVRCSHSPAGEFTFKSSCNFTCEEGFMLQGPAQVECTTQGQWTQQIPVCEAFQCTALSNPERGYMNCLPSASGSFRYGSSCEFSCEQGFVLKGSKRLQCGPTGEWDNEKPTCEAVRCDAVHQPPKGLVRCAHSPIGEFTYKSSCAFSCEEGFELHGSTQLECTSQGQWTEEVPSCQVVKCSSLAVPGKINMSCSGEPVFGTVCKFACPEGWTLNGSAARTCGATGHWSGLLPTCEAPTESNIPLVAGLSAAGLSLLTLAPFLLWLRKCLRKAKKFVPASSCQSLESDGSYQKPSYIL
Sequence of human Vitamin D Receptor (VDR), VDR (gene 7421) (P11473 whole entry, looked up, the tested form may be a part): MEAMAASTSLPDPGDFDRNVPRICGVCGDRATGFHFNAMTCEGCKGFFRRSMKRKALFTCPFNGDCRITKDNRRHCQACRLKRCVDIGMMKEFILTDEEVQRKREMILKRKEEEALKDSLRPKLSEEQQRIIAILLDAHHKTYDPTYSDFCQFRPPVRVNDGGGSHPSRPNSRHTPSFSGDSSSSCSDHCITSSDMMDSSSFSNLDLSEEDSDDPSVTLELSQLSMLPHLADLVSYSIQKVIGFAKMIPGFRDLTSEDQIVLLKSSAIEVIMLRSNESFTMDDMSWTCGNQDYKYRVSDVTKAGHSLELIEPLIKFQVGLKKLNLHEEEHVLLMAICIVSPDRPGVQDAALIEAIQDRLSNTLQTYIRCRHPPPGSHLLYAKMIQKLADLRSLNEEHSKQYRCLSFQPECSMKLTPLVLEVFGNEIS

`C=C[Si](OC(C)=O)(OC(C)=O)OC(C)=O`: the compound was classed as inactive in test [1], in test [2], in [3], in test [4], in [5] and in [6]. The outcome in test [7], in test [8], in [9], in test [10], in [11] and in test [12] was inactive. The outcome in test [13], in test [14], in test [15], in [16] and in test [17] was inactive.

On to `O=c1c2ccccc2oc2ccccc12`, for which the result in test [1], in test [2], in test [4], in test [5], in test [6] and in [7] was inactive. In addition, the outcome in test [8], in [9], in [18], in [11], in test [12] and in test [13] was inactive. Besides, the outcome in test [14], in test [15], in [16] and in [17] was inactive. For the same compound, the AC50 in [3] was 0.173 µM (active); in [10], 0.139 µM (active).

With `CC(C)COC(=O)C=Cc1ccccc1`, the outcome in test [1] and in test [19] was inactive.

Consider `O=C1CCC(=O)N1Cl`, for which the compound was called inactive in test [1] and in test [19].

Consider `CCCCCCCOC(=O)CCC`, for which the compound was classed as inactive in test [1] and in [19].

`O=C(O)c1ccccc1Nc1cccc(C(F)(F)F)c1`: the call in [1] and in test [19] was inactive.

Take `CCc1nccnc1C`: the call in [1] and in test [19] was inactive.

`C=CC(=O)OCC(Br)CBr` (configuration not stated): the call in test [1], in [10], in [13] and in test [14] was inactive. Also, the concentration at half-maximal activity (AC50) was 20 µM (active) in test [2]; 20 µM (active) in test [3]; 31.8 µM (active) in [4]; 26.6 µM (active) in test [5]; 5.44 µM (active) in test [6]; 20 µM (active) in [7]. In addition, the concentration at half-maximal activity (AC50) in [8] was 33 µM (active); in test [9] it was 32.5 µM (active); in test [18], 16.6 µM (active); in [11], 20 µM (active); in [12] it was 31.6 µM (active); in test [15], 32.4 µM (active). For the same compound, the values for the half-maximal activity concentration (AC50) in [16] and in test [17] were 37 µM (active) and 14.4 µM (active), respectively.

In the case of `COC(=O)c1sccc1S(N)(=O)=O`, the compound was called inactive in test [1] and in test [19].

Turning to `CCCCCCCCO[C@@H]1O[C@H](CO)[C@@H](O)[C@H](O)[C@H]1O`, the call in test [1] and in [19] was inactive.

Turning to `OCCc1ccncc1`, the outcome in [1] and in test [19] was inactive.

On to `O=C(Cl)c1cc(C(=O)Cl)cc(C(=O)Cl)c1`, for which the call in test [1], in test [14] and in test [16] was inactive. The AC50 is 15.1 µM (active) in [2]; 29.5 µM (active) in test [3]; 11.6 µM (active) in [4]; 12.8 µM (active) in test [5]; 10.5 µM (active) in test [6]; 9.93 µM (active) in [7]. For the same compound, the AC50 in test [8] was 29.3 µM (active); in [9], 20 µM (active); in test [10], 20 µM (active); in test [18], 12.5 µM (active); in [11], 11.6 µM (active); in test [12], 26.8 µM (active). For the same compound, the AC50 in [13] is 29.1 µM (active); in [15], 20 µM (active); in [17] it was 28.8 µM (active).

For the origin of these results see PubChem BioAssay (EPA / NIEHS).
